Compound activity (PubChem BioAssay)
VLA-4 inh: inhibition in a human VLA-4 binding assay | P13612 | VLA-4 expressing cells, ligand binding flow cytometry | inhibition, % (about 7 µM as worked out from the volumes in the protocol) | 330,000 compounds, 0.2% hits | AID 2557; in the data active = inhibition above about 50%
AHR act: activators of human aryl hydrocarbon receptor. activation, % at 5 µM. 320,000 compounds, 2.5% hits. AHR-responsive luciferase reporter cells, luminescence. P35869; in the data active = activation above about 47%
ALR inh: blocks human ALR sulfhydryl oxidase activity; 290,000 compounds, 3.8% hits; purified ALR, DTT oxidation, H2O2 HRP-luminol luminescence; P55789; inhibition, % (concentration not given with the values);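 active = mean replicate inhibition above about 79%, with every replicate also reaching it, limit read from the data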
Efflux pump mplx: inhibitors of Candida antifungal efflux pumps expressed in yeast | S. cerevisiae Candida pump triplex, Nile Red efflux | inhibition, % at 10 µM | 330,000 compounds, 0.44% hits | AID 485275;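 active = plate passing quality check with inhibition over a set limit, or well fluorescence over plate mean plus 4 SD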;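 note: Nile Red retained in pooled yeast measured as flow cytometry median fluorescence; higher means more Nile Red kept so more efflux inhibition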
SUMO Mot1 rescue: blocks SUMOylation pathway, rescuing yeast Mot1-301 growth. S. cerevisiae Mot1-301 growth rescue, ATP luminescence, 38.5C; percent above DMSO median, 100 means doubled. growth rescue, % at 18.8 µM. 320,000 compounds, 1% hits. AID 2716;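 active = every valid replicate shows activation above 250% relative to neutral control wells; inactive = the rest, any valid replicate at or below 250%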
Bfl-1 A1 inh: inhibitors of the anti-apoptotic protein A1, read as caspase activation. MEF A1-2A-BIM cells, Caspase-Glo 3/7 luminescence, 3 h; percent of clofoctol response, vehicle zero. caspase activation, % (test concentration not listed). 330,000 compounds, 0.066% hits. AID 2462;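 active = over half of replicate activation scores above 10%, or exactly half above 10 with the replicate mean above 10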
Large screens that a line does not name were inactive. Compounds with a hit are over-represented: about 7.2% of the library has one in this group of screens.

CN1C(=O)C(C(=O)Nc2ccccc2F)c2ccccc21 (centres undefined)	none
O=C1COc2ccc(S(=O)(=O)CCC(=O)N3CCN(c4ccccc4)CC3)cc2N1	ALR inh 98
CCOCCc1nnc(NC(=O)c2cccs2)s1	AHR act 74.0
O=C(CCN1CCCC1)c1cccs1	ALR inh 98.5
O=S(=O)(N/N=C/c1cn(Cc2ccccc2)c2ccccc12)c1ccccc1	none
O=C(Cn1[nH]c(=O)c2ccccc2c1=O)OCC(=O)N1CCCc2ccccc21	none (no result: SUMO Mot1 rescue)
Cc1nn(-c2ccccc2)c2sc(C(=O)N3CCOCC3)cc12	AHR act 77.9
C=CCn1c(SCc2ccccc2F)nc2cc(C(=O)O)ccc2c1=O	ALR inh 98.5
CCCCCOc1ccc(CSC(=N)N)cc1[N+](=O)[O-]	ALR inh 98.7
Cc1cc(NC(=O)c2ccccc2)cc(NC(=O)c2ccccc2)c1C	AHR act 78.3 (no result: ALR inh)
Cc1ccsc1C(=O)N1CCN(c2ccccn2)CC1	none (no result: ALR inh)
Cn1cnnc1SCc1ccc(C(=O)N/N=C(\CCC(=O)O)c2ccc(C(C)(C)C)cc2)cc1	ALR inh 98.5
O=C(NC1=C(Nc2ccc(Cl)cc2)C(=O)c2ccccc2C1=O)c1ccccc1	AHR act 69.2
COc1ccc(-c2nc(-c3ccc(Br)cc3)no2)c(OC)c1	AHR act 95.2
CCCCCC1C(=O)C[C@@H]2CCN3C(=O)CCC[C@H]1[C@H]23 (some centres undefined)	none (no result: VLA-4 inh, AHR act, ALR inh, SUMO Mot1 rescue, Bfl-1 A1 inh)
COc1ccc(-c2nc(CS(=O)CC(=O)NC3CCCC3)c(C)o2)cc1OC (centres undefined)	ALR inh 99
Cc1cc(C)c(C)c(S(=O)(=O)N2C(=S)NC(=O)C2CC(C)C)c1C (centres undefined)	none (no result: ALR inh)
COc1ccccc1NC(=O)c1c(N=Cc2cccc([N+](=O)[O-])c2)cnn1C	none
CCOC(=O)c1cnc2ccc(OCC)cc2c1N1CCN(C)CC1	none (no result: ALR inh)
O=C(/C=C/c1ccccc1)NCC1(c2ccccc2)CCOCC1	none
COC(=O)c1ccccc1NC(=O)c1c(Br)cnn1C	none
Cc1ccc(-c2nc(CS(=O)CC(=O)N3CCN(c4ccc(F)cc4)CC3)c(C)o2)cc1 (centres undefined)	ALR inh 99
COc1ccc2nc(NCc3ccccc3)[nH]c2c1	ALR inh 95
Cc1ccc(C(=O)C2(C)C3c4cc(Br)ccc4OC(=O)C32C(=O)c2ccco2)cc1 (centres undefined)	none
Cc1ccc(OCC(=O)Nc2cccc(O)c2)cc1C	ALR inh 98
O=C1CC(NCc2ccc3c(c2)OCO3)C(=O)N1CCc1ccccc1 (centres undefined)	none
OC(CN1CCCCCC1)CN(c1ccccc1)c1ccccc1 (centres undefined)	ALR inh 99.0
CC(C)N1CCC(=NNC(=O)c2cccs2)CC1	none
Cc1cc(C)c(NC(=O)CS(=O)CC(=O)Nc2ccc(-n3cnnn3)c(C)c2)c(C)c1 (centres undefined)	none (no result: ALR inh)
COCCNC(=S)N/N=C(\C)c1cc2ccccc2o1	AHR act 68
c1ccc(Cn2nnnc2C(c2cccnc2)N2CCN(c3ccccc3)CC2)cc1 (centres undefined)	AHR act 79.0, ALR inh 98.1
CN(CC(=O)Nc1cccc(F)c1)C(=O)CC1CC2CCC1C2 (centres undefined)	none
CC(=O)Oc1ccc(C(=O)Nc2ccc(C3(C#N)CCCC3)cc2)cc1	AHR act 60 (no result: ALR inh)
Cc1nn(C)cc1CN(C)C(=O)c1cc(-c2ccccc2)nc2ccc(Br)cc12	none
CCN(CC)S(=O)(=O)c1ccc(OC)c(NC(=O)Cn2cnc3c2c(=O)n(C)c(=O)n3C)c1	none
Cc1[nH]n(-c2ccccc2)c(=O)c1/C=C1\C=NN=C1c1ccccc1	none
COc1ccc2[nH]c3c(N4CCC(O)(c5cccc(C(F)(F)F)c5)CC4)ncnc3c2c1	AHR act 68
O=c1c(-c2n[nH]c(=S)n2-c2ccccc2)cccn1Cc1cccc(Cl)c1	ALR inh 93.0
CCOc1ccccc1N1CC(C(=O)Nc2ccccc2N2CCCC2)CC1=O (centres undefined)	ALR inh 88
Cc1ccc(N(C(C)C(=O)Nc2ccc(S(=O)(=O)N3CCOCC3)cc2)S(C)(=O)=O)cc1 (centres undefined)	none
CCOC(=O)c1cn(-c2nc(-c3ccc(Cl)c(Cl)c3)cs2)c2c(F)c(N3CCOCC3)c(F)cc2c1=O	Efflux pump mplx 1.6
O=C(CSc1nncc2ccccc12)Nc1ccc(F)cc1	none
CCN(CC)CCn1c2c(c(SCC(=O)Nc3ccc4c(c3)OCCO4)nc1=O)CCC2	none
COc1ccc(OC)c(NC(=O)CSc2nc3n[nH]c(C)c3c(=N)n2-c2cccc(Cl)c2C)c1	none
Cc1ccc(-n2c(CNc3ccc(F)cc3)nnc2SCC(N)=O)cc1	none
CCc1c(C)c2ccc(OCC(=O)N(C)C)c(C)c2oc1=O	none
CSc1cccc(NC(=O)c2cc(S(=O)(=O)N3CCCC3)cn2C)c1	none
C#CCn1c(=NC(=O)c2cccs2)sc2cccc(OC)c21	none
Cc1ccc(-n2c(O)c(/C=C3/C(c4ccccc4)=Nc4ccccc43)c(=O)[nH]c2=O)cc1	ALR inh 98.0
CC/C(=N\NC(=O)c1ccc2c(c1)OCO2)c1ccccc1	ALR inh inconclusive (no result: AHR act)
N#Cc1ccc(-c2nnnn2-c2ccc3c(c2)OCO3)cc1	none
NNC(=S)Nc1cccc(-c2n[nH]c(=S)o2)c1	ALR inh 98
COc1ccc(OCCN2C(=O)c3ccccc3C2=O)c([N+](=O)[O-])c1	none
Cc1nn(Cc2ccc(Cl)cc2)c(C)c1NC(=O)CSc1nc2c(c(C(F)(F)F)n1)CCc1ccccc1-2	ALR inh 98
CCCc1[nH]nc2c1C(c1ccc(O)c(OC)c1)C(C#N)=C(N)O2 (centres undefined)	ALR inh 99
C/C(Cn1nc([N+](=O)[O-])cc1C)=N\NC(=O)c1ccc(O)cc1O	none
NNC(=O)c1ccc([N+](=O)[O-])c(CS(=O)(=O)c2ccc(Cl)cc2)c1	none
CCOc1ccc(C(=O)N2CCC(C(=O)c3ccc4c(c3)OCCO4)CC2)cc1	none (no result: ALR inh)
CCOC(CNC(=O)c1nnc(Cc2cc(OC)c(OC)c(OC)c2)o1)OCC	none
COc1ccc(CCNC(=O)c2ccc3c(c2)NC(=O)C(CSCc2cc(C)ccc2C)N3)cc1OC (centres undefined)	ALR inh 99
S=C(NCCN1CCOCC1)Nc1ccc(Br)cc1	ALR inh inconclusive
O=C(CSc1nc2cc(Cl)ccc2c(=O)n1Cc1ccco1)Nc1ccc(S(=O)(=O)N2CCOCC2)cc1	none
O=C(c1ccc2c(c1)C(=O)N(Cc1ccco1)C2O)N1CCOCC1 (centres undefined)	ALR inh 87
NS(=O)(=O)c1cccc(NC(=O)CSc2nc3ccc(Cl)cc3[nH]2)c1	ALR inh 97
O=C1CCC/C1=C/Nc1ccc2c(c1)OCO2	AHR act 73
Cc1cccn2c(=O)nc(SCC(=O)N3CCN(c4ccccc4)CC3)nc12	ALR inh 85.6
